# Source: the supplement of paper PMC7366291
# Where a name gives a salt, the structure may show the parent alone. ± gives the standard deviation or the standard deviation of the averaged measurements.
# How the values were obtained:
# Conditions in all cases: 25 µM; exposure: 24-48 hpf
# [1] = system: Danio rerio Tg(wt1b:EGFP) embryo, pronephros; assay: glomerular separation, fold change vs DMSO control; higher = glomeruli further apart (abnormal)
# Outline: (§1)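 Dechorionated Tg(wt1b:EGFP) zebrafish embryos were kept from 24 to 48 hpf at 28.5°C in HEPES-buffered E3 containing 0.003% PTU, 0.5% DMSO and 25 μM compound. The pronephroi were then imaged from the dorsal side in agarose-filled 96-well plates at 470 nm with 10 z-slices, and 16 reference points were placed by hand on maximum projections in Fiji so that a macro could calculate distances and angles. Values lying more than 2 SD from the mean of a feature were discarded. Every feature is given as a fold change against the mean of DMSO-treated embryos from the same day.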
# [2] = system: Danio rerio Tg(wt1b:EGFP) embryo, pronephros; assay: glomerular width (mean of left and right), fold change vs DMSO control; higher = wider glomerulus
# Outline: as §1
# [3] = system: Danio rerio Tg(wt1b:EGFP) embryo, pronephros; assay: fraction of imaged embryos annotated as normal kidney; higher = less nephrotoxic; extreme values may be limits of the assay
# Outline: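 Zebrafish embryos carrying Tg(wt1b:EGFP) were dechorionated and exposed to 25 μM compound (0.5% DMSO) between 24 and 48 hpf at 28.5°C. Their pronephroi were imaged by widefield fluorescence, and each embryo was classed by hand from maximum projections. The measure is the fraction of embryos per treatment falling in the normal-kidney category.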
# [4] = system: Danio rerio Tg(wt1b:EGFP) embryo, pronephros; assay: pronephric angle neck segment to proximal convoluted tubule (mean of left and right), fold change vs DMSO control; higher = larger pronephric angle
# Outline: as §1
SMILES,glomerular separation [1],glomerular width [2],fraction of imaged embryos annotated as normal kidney [3],pronephric angle neck segment [4]
Cc1cc(O)c(C(=O)N[C@@H](C(=O)N[C@@H]2C(=O)N3C(C(=O)O)=C(CSc4nnnn4C)CS[C@H]23)c2ccc(O)cc2)cn1 [Cefpiramide],1.22 ± 0.39,0.985 ± 0.089,0.833,0.9442 ± 0.0043
CC(C)(C#N)c1cc(Cn2cncn2)cc(C(C)(C)C#N)c1 [Anastrozole],1.2 ± 0.37,1.059 ± 0.0058,0.75,1.04 ± 0.062
COc1cc([S+](C)[O-])ccc1-c1nc2cccnc2[nH]1 (stereo unspecified) [Sulmazole],0.979 ± 0.27,1.05 ± 0.015,0.833,0.9818 ± 0.0097
Cc1ccc(S(=O)(=O)NC(=O)NN2CCCCCC2)cc1 [Tolazamide],0.828 ± 0.19,0.948 ± 0.015,0.917,0.972 ± 0.023
CC(=O)OCC(=O)[C@@]12N=C(C)O[C@@H]1C[C@H]1[C@@H]3CCC4=CC(=O)C=C[C@]4(C)[C@H]3[C@@H](O)C[C@@]12C [Deflazacort],1.15 ± 0.41,1.06 ± 0.014,0.25,0.944 ± 0.058
CCCc1ncc(C[n+]2ccccc2C)c(N)n1 [Amprolium hydrochloride],1.14 ± 0.19,0.936 ± 0.042,1,1 ± 0.018
COc1ccc(C2CNC(=O)C2)cc1OC1CCCC1 (stereo unspecified) [Rolipram],0.895 ± 0.31,0.955 ± 0.023,0.833,1.08 ± 0.086
CCCC1C(=O)N2C(N(C)C)=Nc3ccc(C)cc3N2C1=O (stereo unspecified) [Azapropazone],1.16 ± 0.34,0.984 ± 0.022,0.917,1.018 ± 0.0029
OCCN1CCN(CCCN2c3ccccc3C=Cc3ccccc32)CC1 [Opipramol dihydrochloride],0.662 ± 0.23,1.1 ± 0.043,0.75,1.02 ± 0.076
c1cnc(N2CCN(Cc3ccc4c(c3)OCO4)CC2)nc1 [Piribedil hydrochloride],1.01 ± 0.4,0.962 ± 0.028,0.833,1.01 ± 0.055
Cc1cccc(Nc2ccncc2S(=O)(=O)NC(=O)NC(C)C)c1 [Torsemide],1.12 ± 0.3,0.95 ± 0.015,1,0.905 ± 0.03
CC(=O)OCC(=O)NCCCOc1cccc(CN2CCCCC2)c1 [Roxatidine Acetate hydrochloride],1.07 ± 0.37,1 ± 0.03,0.667,1.01 ± 0.06
CCN(CC)CCOC(=O)C1(c2ccc([N+](=O)[O-])cc2)CCCC1 [Nitrocaramiphen hydrochloride],0.899 ± 0.43,0.971 ± 0.037,0.909,0.984 ± 0.075
C[C@]12CC[C@@H]3c4ccc(O)cc4CC[C@H]3[C@@H]1C[C@@H](O)[C@@H]2O [Estriol],0.626 ± 0.2,1.03 ± 0.042,0.917,1.026 ± 0.0015
CNCCCN1c2ccccc2CCc2ccccc21 [Desipramine hydrochloride],0.966 ± 0.26,0.996 ± 0.032,0.833,1 ± 0.047
Nc1ncnc2c1ncn2C1OC(COP(=O)(O)O)C(O)C1O (stereo unspecified) [Adenosine 5'-monophosphate monohydrate],0.936 ± 0.26,1.029 ± 0.0059,0.917,0.9657 ± 0.0086
CCc1nc(N)nc(N)c1-c1ccc(Cl)cc1 [Pyrimethamine],0.78 ± 0.26,1.15 ± 0.041,0.75,0.974 ± 0.018
C[C@]12CCC(=O)C=C1C=C[C@@H]1[C@@H]2CC[C@@]2(C)[C@H]1CC[C@@]21CCC(=O)O1 [Canrenone],1.24 ± 0.51,0.798 ± 0.02,0.818,1.07 ± 0.031
C[C@]1(Cn2ccnn2)[C@H](C(=O)O)N2C(=O)C[C@H]2S1(=O)=O [Tazobactam],0.923 ± 0.63,1.07 ± 0.018,0.75,0.985 ± 0.018
CO[C@H]1C[C@H](O[C@H]2[C@H](C)[C@@H](O[C@@H]3O[C@H](C)C[C@H](N(C)C)[C@H]3OC(C)=O)[C@@H](C)C[C@@]3(CO3)C(=O)[C@H](C)[C@@H](OC(C)=O)[C@@H](C)[C@@H](C)OC(=O)[C@@H]2C)O[C@@H](C)[C@@H]1OC(C)=O [Troleandomycin],1.39 ± 0.74,1.12 ± 0.066,0.917,0.969 ± 0.019
"CC(C)NCC(O)c1ccc(O)c(O)c1 (single isomer, unassigned; (-)) [(-)-Isoproterenol hydrochloride]",0.881 ± 0.24,1.033 ± 0.0021,0.833,1.02 ± 0.021
CC(=O)NC[C@H]1CN(c2ccc(N3CCOCC3)c(F)c2)C(=O)O1 [Linezolid],0.987 ± 0.23,1.02 ± 0.019,0.917,0.936 ± 0.029
Nc1nc(=O)c2c([nH]1)NC[C@@H](CNc1ccc(C(=O)N[C@@H](CCC(=O)O)C(=O)O)cc1)N2C=O [Folinic acid calcium salt],0.989 ± 0.3,1.01 ± 0.016,0.583,0.979 ± 0.042
C[C@H](CCC(=O)O)[C@H]1CC[C@H]2[C@@H]3C(=O)C[C@@H]4CC(=O)CC[C@]4(C)[C@H]3CC(=O)[C@]12C [Dehydrocholic acid],0.9 ± 0.25,0.978 ± 0.07,0.833,0.984 ± 0.029
